Assay outcomes deposited in PubChem BioAssay by Johns Hopkins Ion Channel Center.
KCNQ2 block: KCNQ2 (rat) channel inhibition | AID 2156 | 310,000 tested, 1.1% active | CHO-K1 KCNQ2, FluxOR thallium flux, 20 min; stronger effect = lower value | B-score at 10 µM;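 active = fluorescence ratio B-score at most minus 3 library SDs, with starting brightness B-score within 2 library SDs, cut at about -5.5 in these data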
Target sequence (O88943 whole entry, looked up): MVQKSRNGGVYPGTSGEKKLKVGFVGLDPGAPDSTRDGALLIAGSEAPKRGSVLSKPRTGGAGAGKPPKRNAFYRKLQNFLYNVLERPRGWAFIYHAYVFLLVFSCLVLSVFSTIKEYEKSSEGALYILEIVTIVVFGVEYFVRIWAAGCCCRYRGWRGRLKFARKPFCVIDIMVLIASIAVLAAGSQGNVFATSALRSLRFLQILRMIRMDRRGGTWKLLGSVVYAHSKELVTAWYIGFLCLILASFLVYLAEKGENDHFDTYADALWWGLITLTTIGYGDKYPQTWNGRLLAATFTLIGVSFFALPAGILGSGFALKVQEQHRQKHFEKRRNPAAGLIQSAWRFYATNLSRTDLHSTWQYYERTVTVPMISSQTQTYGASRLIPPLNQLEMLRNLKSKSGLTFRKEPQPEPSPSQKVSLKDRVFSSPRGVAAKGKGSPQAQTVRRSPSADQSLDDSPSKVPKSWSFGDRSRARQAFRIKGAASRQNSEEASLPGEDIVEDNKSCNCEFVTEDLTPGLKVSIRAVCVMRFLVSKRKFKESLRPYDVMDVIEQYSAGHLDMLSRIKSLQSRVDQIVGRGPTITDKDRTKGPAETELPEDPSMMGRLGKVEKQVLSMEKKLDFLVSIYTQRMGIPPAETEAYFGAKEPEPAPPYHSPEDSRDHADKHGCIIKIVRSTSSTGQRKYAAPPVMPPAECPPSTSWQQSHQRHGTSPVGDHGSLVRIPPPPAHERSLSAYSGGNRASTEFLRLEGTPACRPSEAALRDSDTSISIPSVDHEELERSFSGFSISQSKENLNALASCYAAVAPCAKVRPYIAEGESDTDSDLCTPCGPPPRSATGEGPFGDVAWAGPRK
KCNQ2 enhance: KCNQ2 (rat) channel potentiation | O88943 | CHO-K1 KCNQ2, FluxOR thallium flux fluorescence; stronger effect = higher value | B-score at 10 µM | 310,000 tested, 0.54% active;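 active = fluorescence ratio B-score at least 3 SD of library B-scores, with initial fluorescence B-score within 3 of them, cut at about 5.3 in these data; same plate scores as AID 2156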;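 note: B-score of peak minus minimum over baseline fluorescence ratio after K+ and Tl+ stimulus; positive B-score means potentiation of KCNQ2 with more thallium influx and brighter signal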
A number is an active result; n = inactive; x = not tested or not shown. This is a sample that favours compounds with a hit; in the whole collection about 1.6% have one here.

SMILES | KCNQ2 block | KCNQ2 enhance
CCOCCOC(=O)C1=C(C)NC2=C(C(=O)CC(c3cccs3)C2)C1c1ccsc1 (stereo not given) | n | x
O=C1CCCCN1CCC(=O)N1CCCC(Nc2ccccc2)C1 (stereo not given) | n | n
CCC(C(=O)N1CCN(c2ccccc2OC)CC1)c1ccccc1 (stereo not given) | n | x
Cc1cc(C)cc(SCc2noc(C(=O)NCCCN3CCOCC3)c2C(=O)NCCCN2CCOCC2)c1 | n | n
CNCc1cc(Br)c(OCC(=O)Nc2ccccc2OC)c(OC)c1 | n | n
CC(C)(C)c1nnc(NC(=S)Nc2ccccc2)s1 | n | x
CC(C)C[C@H](NC(=O)OC(C)(C)C)c1nnc(SCc2ccccc2)o1 | -6.9 | n
CCCCCCCCNC1=CC(=O)CC(C)(C)C1 | n | x
Cc1ccc(NC(=O)NCCN2CCCCC2)cc1C | n | n
COc1cc(C(=S)N2CCCCC2)ccc1OCC(=O)N1CCCC1 | n | n
Cc1cccc(CC(=O)N2CCCC2)c1 | n | n
CCOc1ccc(NS(=O)(=O)c2ccc(C(=O)NNC(=O)c3ccccc3O)cc2)cc1 | n | n
Cc1cc(-c2n[nH]c(=S)n2-c2ccc(F)cc2)nn1C | -6.3 | n
Cc1nn2c(N)c(-c3ccccc3)cnc2c1-c1ccc(Cl)cc1 | n | x
CC(C)Cc1csc(NC(=O)C(C)C)c1C(=O)O | n | n
Cc1cc(C)n(-c2nc3ccccc3nc2N2CCCC2)n1 | n | x
Clc1ccc(-c2nc(NCCCN3CCOCC3)c3ccccc3n2)cc1 | -7.9 | n
Cc1ccc(Cl)cc1N1CCN(Cc2cc3c(cc2O)CCC3)CC1 | -5.97 | n
CC(OC(=O)c1nn(C)c(=O)c2ccccc12)C(=O)NC1CCCCC1C (stereo not given) | n | x
COc1ccccc1C(CCNCc1ccc(N(C)C)cc1)c1ccc(OC(C)C)cc1 (stereo not given) | n | x
CCOC(=O)C1=C(c2ccccc2)NC(N)=NC1c1ccc(OCc2ccc(Cl)cc2)c(OC)c1 (stereo not given) | -6.2 | n
COC(=O)C1CCCN1C(=O)COc1ccc(Cl)cc1Br (stereo not given) | n | 15
O=S(=O)(c1ccc(Oc2ccc(Cl)cc2)c(S(=O)(=O)N2CCCCC2)c1)N1CCCCC1 | -7.2 | n
Cc1nn(-c2ccccc2)c2c1C(c1ccc(Cl)cc1)N(c1ccccc1)C(=O)N2 (stereo not given) | -7.6 | n
CCc1nc(N2CCC(C)CC2)c2oc3ccccc3c2n1 | -5.9 | n
SMILES | KCNQ2 block | KCNQ2 enhance
O=C(CCNC(=O)c1ccc(Br)cc1)NNC(=O)c1ccccc1O | n | x
Cc1cccc(-c2nc(CN3CCCC(C(=O)NC4CCCC4)C3)c(C)o2)c1 (stereo not given) | n | x
COc1cccc(C(=O)NCC2(c3ccccc3)CCCC2)c1OC | -5.9 | n
Cc1cc(Cl)ccc1OC(C)C(=O)N1CCCN(C(=O)C(C)Oc2ccc(Cl)cc2C)CC1 (stereo not given) | -6.2 | n
CC1C/C(=C\c2ccccc2[N+](=O)[O-])c2nc3ccccc3c(C(=O)O)c2C1 (stereo not given) | -5.8 | n
O=C1CC2(CCN(C(=O)c3ccccc3[N+](=O)[O-])CC2)Oc2ccccc21 | n | n
O=[N+]([O-])c1cc(-c2ncccn2)c([N+](=O)[O-])s1 | -9.6 | n
COc1cc(NS(=O)(=O)c2ccc(NC(=S)Nc3ccccc3)cc2)nc(OC)n1 | n | x
Cn1c2c(c3cc([N+](=O)[O-])ccc31)CCCC2 | n | n
Fc1ccccc1COc1ccc(C(=S)N2CCCC2)cc1 | n | x
CC1(C)CC(=O)C(C(C2=C(O)CC(C)(C)CC2=O)c2cccs2)C(=O)C1 (stereo not given) | n | 6.2
COc1ccc(-c2nn(-c3ccccc3)cc2C(=O)NC(=S)Nc2cc(Cl)ccc2Cl)cc1 | -7.7 | n
COc1ccc(S(=O)(=O)Nc2cc3c(cc2C(C)=O)OCO3)cc1 | n | n
COc1ccc(CCNC(=O)C2CC2)cc1OC | n | x
OC1(c2cccc(C(F)(F)F)c2)CCN(CCN2CCCCC2)CC1 | n | x
COc1ccc2[nH]c(CN3CCC(CO)(CCOc4ccccc4)CC3)c(C)c2c1 | n | x
COc1ccc(C(CC(=O)c2ccccc2)C2CCCCC2=O)cc1 (stereo not given) | -5.75 | n
Cc1ccccc1C(=O)NC(=S)NCCC1=CCCCC1 | n | n
Cc1cc(C(F)F)n2ncc(C(=O)N3CCc4ccccc4C3)c2n1 | n | n
CCc1ccc(NC(=O)c2nc(S(=O)(=O)Cc3ccccc3)ncc2Cl)cc1 | n | n
COc1ccccc1C(=O)NCC(c1ccco1)N1CCc2ccccc21 (stereo not given) | -6.3 | n
O=C(Nc1nnc(S(=O)(=O)Nc2ccccc2)s1)C1CCCCC1 | n | n
O=C(NCCCCc1ccccc1)c1ccc(Br)cc1 | n | n
O=C1c2cccc(OCC(=O)N3N=C(c4cccs4)CC3c3ccc(F)cc3)c2CCN1Cc1cccnc1 (stereo not given) | n | n
Cc1cc(C)n(CC(=O)NC2CCCN(Cc3ccc(Cl)cc3)C2)n1 (stereo not given) | n | n
SMILES | KCNQ2 block | KCNQ2 enhance
O=c1c2ccccc2c(C=NC2CCS(=O)(=O)C2)c(O)n1-c1ccccc1 (stereo not given) | n | n
CSCCC(NC(=O)c1ccc(Cl)cc1Cl)C(=O)OCC(N)=O (stereo not given) | n | x
CC(C)(C)c1nc(SCC(=O)N2CCCC2)c2ccccc2n1 | n | n
O=C(/C=C/c1cccs1)c1cc(Br)ccc1OC(=O)N1CCOCC1 | -6.8 | n
CC(C)c1ccc(C(=O)OCC(=O)NC2CCCC2)cc1 | n | n
CC1(c2ccc(Cl)cc2)NC(=O)CS1 (stereo not given) | n | n
CCc1ccc(NC(=O)C2CCCN2S(=O)(=O)c2ccc3c(c2)C(C)(C)C(=O)N3C)cc1 (stereo not given) | n | x
O=C(NCC(c1ccco1)N1CCc2ccccc2C1)C(=O)Nc1cc(F)ccc1F (stereo not given) | -6.21 | n
Cc1nc2c3ccccc3nc(NNC(=O)CCC(=O)NCCN3CCN(c4ccccc4)CC3)n2n1 | n | x
O=S(=O)(c1ccc(Cl)cc1)N1CCN(CCc2ccncc2)CC1 | n | x
NC(=O)CSc1nc2ccccc2c(=O)n1Cc1ccco1 | n | x
CC1=C(C(=O)Nc2ccccc2F)C(c2ccsc2)C2=C(CC(c3ccccc3)CC2=O)N1 (stereo not given) | -6.1 | n
O=C(CCc1ccccc1)Nc1ccc(NC(=O)c2ccco2)cc1 | n | n
Cn1cc(CC(=O)NC2CCCCC2)c2ccccc21 | n | 5.4
CCC(C)[C@H](NC(=O)N1CCn2c1nc1ccccc12)C(=O)NCc1ccccc1 (stereo not given in full) | n | x
O=C(c1cccs1)N1CCN(c2ncc(Br)cn2)CC1 | n | x
O=C(NCC1CCCO1)c1cc(-c2ccccc2F)no1 (stereo not given) | n | x
O=C(NCCc1c[nH]c2ccccc12)C(=O)NCC1OCCCN1S(=O)(=O)c1cc(F)ccc1F (stereo not given) | n | n
Oc1ccccc1-c1nc(NCCN2CCOCC2)c2ccccc2n1 | -8.2 | n
O=C(c1cc(-c2cccc(Cl)c2)nc2ccccc12)N1CCCC1 | -8.1 | n
O=C(c1ccc2c(c1)OCO2)C1CCCN(Cc2cccc(C(F)(F)F)c2)C1 (stereo not given) | n | x
